Experimental data published in PubChem BioAssay AID488896 (Broad Institute, 2010).
In all, about 320,000 compounds went through this assay and about 3,100 (0.97%) were called active. This is one part of a sample in which actives are shown more often than they occur. A number with no mark means an inactive call.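 Rule for the calls: active = mean replicate inhibition of at least 70% and a set share of replicates each scoring 70 or more; inconclusive = meets just one of the two criteria; inactive = fails both criteria.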

Molecular target: Scavenger receptor class B member 1 (Mus musculus) (UniProt Q61009)
Sequence (Q61009 whole entry, looked up): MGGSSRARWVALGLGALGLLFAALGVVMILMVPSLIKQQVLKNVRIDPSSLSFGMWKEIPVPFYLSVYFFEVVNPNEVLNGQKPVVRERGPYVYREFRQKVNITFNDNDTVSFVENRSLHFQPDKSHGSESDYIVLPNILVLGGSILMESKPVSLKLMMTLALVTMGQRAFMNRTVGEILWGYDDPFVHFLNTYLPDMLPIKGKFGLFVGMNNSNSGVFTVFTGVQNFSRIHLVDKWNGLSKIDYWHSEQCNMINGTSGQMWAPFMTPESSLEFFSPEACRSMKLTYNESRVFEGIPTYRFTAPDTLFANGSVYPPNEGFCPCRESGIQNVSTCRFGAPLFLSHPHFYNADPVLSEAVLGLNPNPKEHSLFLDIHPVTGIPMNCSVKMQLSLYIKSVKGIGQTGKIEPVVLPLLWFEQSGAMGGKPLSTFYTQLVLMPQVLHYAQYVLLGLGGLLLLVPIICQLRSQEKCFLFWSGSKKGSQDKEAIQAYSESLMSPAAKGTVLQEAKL
Experiment: mouse SR-BI DiI-HDL uptake blockers – ldlA[mSR-BI] cells, fluorescence, single point, primary screen (AID 488896);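 note: 0% = median of neutral control wells and 100% = median of positive control wells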
Details: ldlA[mSR-BI] CHO cells, 3 h, at 12.5 µM, active compounds read high

Point of comparison: `COc1cccc(C(=O)Nc2nnc(S(=O)(=O)N3CCCCC3)s2)c1`, inhibition -13.3%. Against it:
- CC(C)(C)C(=O)Nc1cccc(-c2ccc[nH]2)n1 — higher, -5.41%
- O=C(CN1CCC(NC(=O)Nc2ccccc2)CC1)Nc1cccc([N+](=O)[O-])c1 — higher, 30.9%
- COc1cccc(NC(=O)CN2CCN(CC(=O)Nc3ccccc3Cl)CC2)c1 — higher, 19.8%
- O=C(Cc1ccc([N+](=O)[O-])cc1)NCCc1ccc2c(c1)OCO2 — higher, 30.8%
- CC(C)=CCc1ccc(O)c(=O)cc1C(C)C — higher, 12.4%
- CC(=O)OC1CCC2C3CCC4=C(CC(F)C(=O)C4)C3CCC12C (stereo not given) — higher, 3.99%
- C(=N\Nc1ccc2ccccc2n1)/c1ccc2c(c1)OCO2 — higher, 7.43%
- Brc1ccc(-c2csc(N/N=C/c3cccnc3)n2)cc1 — higher, 37.2%
- NC(=O)c1ncn([C@@H]2O[C@H](CNCc3cnc(N4CCOCC4)s3)[C@@H](O)[C@H]2O)n1 — higher, 12%
- CC/C(=C(/c1ccccc1)c1ccc(OCC[N+](C)(C)C)cc1)c1ccccc1 — lower, -44.1%
- O=C(O)/C=C\C(=O)Nc1ccc(OCc2ccccc2)cc1 — higher, -11.2%
- Cc1cccc(NC(=O)Nc2ccc(OCc3ccccc3)cc2)n1 — higher, 17.6%
- Cc1cc(NC(=O)C(C)SCC(=O)Nc2cccc(S(=O)(=O)N3CCCCCC3)c2)no1 (stereo not given) — higher, 41.5%
- Cc1cn(C2CC(O)C(CO)O2)c(=O)n(CCCc2ccccc2)c1=O (stereo not given) — higher, 2.76%
- Cc1ccccc1OCC(=O)Nc1ccc(S(=O)(=O)N2CCOCC2)cc1 — higher, -12.4%
- Cc1ccccc1OCC(=O)Nc1ccc2c(c1)ncn2C — higher, 9.34%
- Cc1ccc(Cn2c(C)c3cnn(CC(=O)NCCN4CCOCC4)c(=O)c3c2C)cc1 — higher, 22.1%
- CCC1(C)COC(c2ccc(OC)c(OC)c2)OC1 (stereo not given) — higher, -11.4%
- Cc1ccc(C(=O)O)c(NC=O)c1OCc1ccccc1 — lower, -19.3%
- CCOC(=O)COc1ccc([N+](=O)[O-])cc1 — lower, -24.5%
- CCOC(=O)/C(C#N)=C/c1ccc(OCC(=O)Nc2ccccc2)c(OC)c1 — higher, -11.4%
- Cc1nc2ccc(N)nc2nc1C — higher, 22.1%
- O=[N+]([O-])c1ccc(NS(=O)(=O)c2ccccc2)c(Cl)c1 — lower, -84.4%
- COc1cccc2oc(CCc3ccccc3)cc(=O)c12 — higher, -4.54%
- COc1ccccc1C(=O)NC(=S)Nc1ccccc1N1CCCCC1 — higher, 49.6%
- CCC(=O)Nc1ccccc1N1CCN(S(C)(=O)=O)CC1 — lower, -20.6%
- COc1cccc(/C=N/Nc2ccc(S(=O)(=O)Nc3ccccc3C(=O)O)cc2[N+](=O)[O-])c1O — higher, -4.5%
- COc1ccc(OCC(=O)Nc2ccc(N3CCC(C)CC3)cc2)cc1 — higher, 65.5%
- COc1cccc(C(=O)NNC(=O)c2cccc(F)c2)c1 — lower, -14.2%
- O=C(Nc1ccccc1)c1ccc2c(c1)OCCCO2 — higher, -9.51%
- COc1ccc(C(=O)NCCCN2CCOCC2)cc1Br — lower, -15.8%
- COc1cccc(C(=O)Nc2ccc(N3CCN(C(=O)c4ccco4)CC3)cc2)c1 — higher, 36.3%
- COc1ccc(CNC(=O)COC(=O)C2=Cc3ccccc3OC2)cc1 — higher, -3.54%
- O=S1(=O)CCOC[C@H](Cc2ccccc2)N1Cc1ccccc1Br — lower, -16.4%
- O=C(OCCOc1ccccc1Cl)c1cc(S(=O)(=O)N2CCCCC2)ccc1N1CCOCC1 — higher, -9.43%
- CCn1c(-c2cc(OC)ccc2OC)csc1=Nc1c(C)n(C)n(-c2ccccc2)c1=O — higher, -4.8%
- COCCNC(=S)N/N=C/c1c(C)[nH]c2ccccc12 — higher, 2.4%
- O=C1C2C3C=CC(C3)C2C(=O)N1c1ncc([N+](=O)[O-])s1 (stereo not given) — higher, -8.82%
- CCC(=O)N1CCc2cc(Br)c(S(=O)(=O)NCCN3CCCCC3CC)cc21 (stereo not given) — higher, 11.6%
- COc1cc(C(=O)N2CCN(S(=O)(=O)c3ccc(C(C)C)cc3)CC2)ccc1OCC(=O)N1CCOCC1 — higher, -10.9%
- Cc1ccc(Nc2c(O)nc[nH]c2=O)cc1C — higher, 4.84%
- COC(=O)Cc1nc2c(N)nc(N)nc2[nH]c1=O — lower, -15.9%
- O=C(N/N=C/c1ccccc1O)C1CCCC1 — higher, 4.81%
- O=C(N/N=C/c1ccccc1O)/C(=C/c1ccccc1)CCO — higher, 24.8%
- COc1ccccc1C(=O)c1ccccc1C(=O)c1ccccc1 — higher, 6.29%
- COc1ccc(CNC(=O)CN2C(=O)c3ccccc3S2(=O)=O)cc1 — lower, -16.4%
- CC(C)C(=O)Nc1cccc(NC(=O)c2ccc([N+](=O)[O-])cc2Cl)c1 — higher, -2.31%
- CC(=O)c1ccc(NC(=O)Nc2ccc([N+](=O)[O-])cc2C)cc1 — higher, 26.8%
- Nc1ccc2[nH]c(=S)sc2c1 — higher, 5.71%
- COc1ccc(-c2nnn(CC(=O)N(CCO)C(C(=O)NC3CCCC3)c3ccc(F)cc3)n2)cc1 (stereo not given) — higher, 10.5%
- COc1cccc(N(CC(=O)NC2CCCC2)C(=O)CCCC(=O)Nc2ccccn2)c1 — higher, 21.1%
- O=c1[nH]c2c(c(=O)n1-c1ccccc1)CCO2 — higher, 2.86%
- O=C(Cc1cc(=O)[nH][nH]1)N/N=C/c1ccccc1[N+](=O)[O-] — lower, -19.1%
- CN(C)/N=C/c1cc(Cl)cc([N+](=O)[O-])c1O — lower, -14.6%
- N=C1c2ccccc2-c2ccccc21 — higher, -9.24%
- CCC(C(=O)OCC(=O)Nc1c(Cl)cc(Cl)cc1Cl)c1ccccc1 (stereo not given) — lower, -13.8%
- CCC(C(=O)OCC(=O)Nc1ccccc1-c1ccccc1)c1ccccc1 (stereo not given) — higher, -4.74%
- COc1ccc(NC(=O)/C(N=Nc2cccc(S(=O)(=O)Nc3ccc(SC(F)F)cc3)c2)=C(\C)O)cc1 — lower, -19.4%
- COc1ccc(NC(=O)c2cc3nc(-c4ccccc4)cc(C)n3n2)cc1OC — higher, -10.7%
- COC(=O)C(C)Sc1ccc2nnc(-c3cccc(F)c3)n2n1 (stereo not given) — higher, -12.2%
- COc1ccc(NS(=O)(=O)c2ccc(N3CCOCC3)c(NC(=O)/C=C/C(=O)O)c2)cc1 — lower, -22.2%
- CC(C)Cc1nnc(N)s1 — higher, -10.1%
- CCOc1ccc(C(C)=O)cc1COC(=O)CN1C(=O)NC2(CCCC2)C1=O — higher, 28.5%
- CCOc1ccc(C(C)=O)cc1COC(=O)c1cnc(Cl)c(Cl)c1 — higher, -10.9%
- Cc1cccc(C=CC(=O)c2ccc(Cl)cc2)c1 — higher, 0.714%
- NC(CSC1(c2ccccc2)c2ccccc2-c2ccccc21)C(=O)O (stereo not given) — higher, -5.45%
- O=C(NCc1ccccc1)c1cccc(NC(=O)C2CCCCC2)c1 — higher, 0.488%
- OCC1(CO)CC2(C1)CC(CO)(CO)C2 — lower, -21.2%
- Cc1ccc(OC(=O)CCC(=O)Nc2ccc(Br)cc2)cc1 — lower, -15.2%
- COc1ccc(C(=O)Nc2nc(-c3ccc(OC)cc3)c(-c3ccc([N+](=O)[O-])cc3)s2)cc1 — higher, 32.2%
- COc1ccc(-c2ccc3c(c2)C2CC3CCN2CCC#N)cc1 (stereo not given) — higher, 33.2%
- C=CCn1c(=O)n(C)c2c(=O)n(C)c(=O)n(C)c21 — higher, 1.14%
- COc1ccc(CCNC(=O)COc2cc(C)cc3oc(=O)c(C)c(C)c23)cc1OC — higher, 6.42%
- Cc1ccc(C(C)C)c(OCCSc2nc3ccccc3n2CC(=O)O)c1 — higher, -2.24%
- CCCn1c(C(O)c2ccc(OCC)cc2)nc2ccccc21 (stereo not given) — higher, 14%

With `Cc1cc(C)cc(NC(=O)NC2CCN(CC(=O)Nc3cccc(Cl)c3C)CC2)c1` the inhibition was 74.4% (active).
In the case of `Brc1ccc(-c2csc(N/N=C/c3ccc4c(c3)OCO4)n2)cc1`, the inhibition is reported as 79.4% (active).
For `CCc1ccnc(NC(=O)Nc2ccc(OCc3ccccc3)cc2)c1`, the inhibition was 81.9% (active).
For `Cc1ccccc1OCC(=O)Nc1ccc(N2CCN(C(=O)C(C)C)CC2)c(Cl)c1`, the inhibition was 72% (active).
In the case of `CCOC(=O)/C(=C\c1ccc([N+](=O)[O-])cc1)C(=O)c1cc(C(C)=O)c(Nc2ccccc2)s1`, the inhibition is reported as 80.9% (active).
In the case of `COc1ccc(C(=O)NC(=S)Nc2ccccc2N2CCN(S(C)(=O)=O)CC2)cc1OC`, the inhibition is reported as 74.4% (active).
`COc1cccc(C(=O)Nc2cc3c(cc2Br)OCCCO3)c1` was tested, and the inhibition was 83.6% (active).
With `COc1ccc(C(=O)Nc2ccc(N3CCC(C)CC3)cc2)cc1Br` the inhibition was 94.5% (active).
For `COc1cccc(C(=O)Nc2ccc(N3CCCC3)cc2)c1`, the inhibition was 80.4% (active).
With `CN=c1scc(-c2cc(OC)ccc2OC)n1/N=C/c1c(C)[nH]c2ccccc12` the inhibition was 77.2% (active).
For `O=C(NN=Cc1ccccc1O)NN=Cc1ccccc1O`, the inhibition was 79.8% (active).
With `Cc1cc([N+](=O)[O-])ccc1NC(=O)c1ccc(NC(=O)C(C)C)cc1` the inhibition was 74.9% (active).
`COc1cccc(N(CC(=O)NC2CCCC2)C(=O)Cn2nnc(-c3ccc(C)cc3)n2)c1` was tested, and the inhibition was 73.6% (active).
In the case of `O=C(N/N=C/c1cc(Cl)cc([N+](=O)[O-])c1O)C(O)(c1ccccc1)c1ccccc1`, the inhibition is reported as 77.8% (active).
With `CCC(C(=O)OCC(=O)Nc1ccc(C(=O)Nc2ccc(OC)cc2)cc1)c1ccccc1` (stereo not given) the inhibition was 79.1% (active).
`COCCNc1cc(-c2ccccc2)nc2cc(-c3cccc(F)c3)nn12` was tested, and the inhibition was 71.2% (active).
For `CCOc1ccc(C(C)=O)cc1COC(=O)CNC(=O)c1cccs1`, the inhibition was 72.6% (active).
`COC(=O)CCc1sc(Nc2ccc(Br)cc2)nc1-c1ccc(OC)cc1` was tested, and the inhibition was 87.4% (active).
`CCOc1ccc(OCCSc2nc3ccccc3n2CC(=O)O)cc1` was tested, and the inhibition was 71.7% (active).
